Measured values as given in PubChem BioAssay (NCI).
The panel holds about 83,000 compounds, 20% with a hit somewhere; the sample as a whole holds those more often.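 Testing used 96-well plates and a 48-hour single-concentration exposure. Example: -40 means 40% of the starting cells died.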 Activity calls are given as the source filed them. Rule for the calls: active = growth percent below 10; inactive = the rest.

Tested on: OVCAR-5 ovarian
Assay: NCI-60 one-dose screen, 48 h (100 = growth as untreated, 0 = no growth, -100 = all killed)
Conditions: 10 µM unless noted

SMILES	growth
Cc1cc(=O)oc2cc(Oc3nc(-c4ccccc4)cn4c(-c5ccccc5)cnc34)ccc12	105% (inactive)
Cc1ccc2c(n1)C[C@H](C(C)(C)O)CC[C@H]2C	94.7% (inactive)
Nc1nc(N)c2c(n1)NC(c1cccc(Nc3ccnc4cc(C(F)(F)F)ccc34)c1)CC(c1ccc(Cl)cc1)=N2 (stereo not given)	105% (inactive)
C(CCCSC1=NCCN1)CCSC1=NCCN1	89.8% (inactive)
O=S(=O)(Nc1ccc(Br)cc1)c1ccc(-c2cnc(C3CC3)o2)cc1	51% (inactive)
Nc1n[nH]c2cccc(C#Cc3cccc(C(=O)Nc4ccc(Cl)c(C(F)(F)F)c4)c3)c12	43.4% (inactive)
NC(=N\N=C/c1ccc(Cl)cc1Cl)/C(N)=N\N=C/c1ccc(Cl)cc1Cl	71.6% (inactive)
COc1cc(C(=O)/C=C/c2c(-c3cccs3)nc3sc(C)cn23)cc(OC)c1OC	56.9% (inactive)
Nc1nc(=O)n([C@H]2CC=C(CO)O2)cc1F	89.3% (inactive)
COc1ccc(Nc2nccc(Nc3ccc4[nH]ncc4c3)n2)cc1	52.1% (inactive)
Cc1[nH]c(C(=O)Nc2ccccc2OC2CCNC2)c(Cl)c1Cl (stereo not given)	95.5% (inactive)
CCN1CCN(CCOc2ccc(CNc3ccc4nc(CCC5CCCCC5)[nH]c4c3)cc2)CC1	58.7% (inactive)
O=C1NCCS(=O)(=O)/C1=C\C=C\c1cccc(C(F)(F)F)c1	48.4% (inactive)
CCCCCCCCCCCCCC[n+]1ccc2c(C)c3c(c(C)c2c1)c1cc(O)ccc1n3CC	-60.9% (active)
CCCc1cc(CCC)n2nc(N)nc2n1	98.8% (inactive)
O=S(=O)(c1ccc(NCSc2nc3ccccc3s2)cc1)c1ccc(NCSc2nc3ccccc3s2)cc1	107% (inactive)
COc1cc(/C=C2\CN(S(=O)(=O)c3ccc(C)cc3)C/C(=C\c3cc(CN4CCCC4)c(O)c(OC)c3)C2=O)cc(CN2CCCC2)c1O	-2.7% (active)
Cc1cccc(CN(Nc2ccccc2)c2ccccc2)n1	102% (inactive)
O=C(NS(=O)(=O)c1ccccc1)n1cc(-c2ccncc2)c(-c2cc(O)cc(Cl)c2)n1	115% (inactive)
CCCCN(CCC#N)C(N)=O	106% (inactive)

SMILES	growth
CCOC(=O)/C(=C/c1ccc([N+](=O)[O-])cc1)C(=O)c1ccccc1	41.7% (inactive)
N#Cc1c(-c2ccc(F)cc2)cc(-c2cccc(Cl)c2)[nH]c1=O	112% (inactive)
O=C(Nc1cccc(Cn2c(=O)[nH]c3ccc(Oc4ncccn4)cc3c2=O)c1)c1cccc(Cl)c1	86.2% (inactive)
O=C1c2c(c3c4cccnc4[nH]c3c3ccc4ccccc4c23)C(=O)N1O	110% (inactive)
COC(=O)c1nc(-c2ccccc2)oc1S(=O)(=O)N1CCN(c2ccc(OC)cc2)CC1	88.7% (inactive)
O=C1c2ccccc2-c2c1c1ccncc1c(=O)n2CCCn1ccnc1	88.5% (inactive)
COc1cc(-c2c(-c3ccccc3)c[nH]c2C(=O)NCCCO)c(OC)c2c1OCO2	99.5% (inactive)
C=C(C)Cn1c(SCC(=O)c2cccs2)nc2sc3c(c2c1=O)CCCC3	71.2% (inactive)
CNC1=C([N+](=O)[O-])C(c2ccc(OC)cc2)C(C#N)=C(c2ccc[nH]2)O1 (stereo not given)	109% (inactive)
Cn1cc(-c2nc(-c3c[nH]c4c(Cl)nccc34)cs2)c2ccccc21	120% (inactive)
N/C(=N\c1nc2ccccc2s1)NC(=O)Nc1ccccc1	51.7% (inactive)
C#Cc1ccc(NC(=O)Cc2ccc(/C=C/C(=O)c3nccn3C)cc2)cc1	105% (inactive)
Cc1cc2c(C(C)C)c(O)c(O)c(/C=N/O)c2c(O)c1-c1c(C)cc2c(C(C)C)c(O)c(O)c(/C=N/O)c2c1O	48.3% (inactive)
O=C(Nc1ccc2[nH]ncc2c1)c1csc(Nc2ccccc2)n1	64.5% (inactive)
COC(=O)c1nc(-c2ccccc2)oc1S(=O)(=O)NCC(c1ccc(Cl)cc1)N1CCCCC1 (stereo not given)	90.8% (inactive)
O=C(Nc1ccc(Oc2cccc(F)c2)c(Cl)c1)c1cnccn1	56.6% (inactive)
COc1ccc(Nc2nc(Nc3cc(C)[nH]n3)c3cc(OC)c(OC)cc3n2)cc1	-98% [20 µM] (active)
COC(=O)c1cc(-c2ccc(OC)c(OC)c2)[nH]c1N/N=C/c1c(Cl)cccc1Cl	49.4% (inactive)
CC(C)=CCC[C@](C)(O)C1CC[C@]2(C)[C@@H]1CC[C@@H]1[C@@]3(C)CC/C(=N\OCCC#N)C(C)(C)[C@@H]3CC[C@]12C (stereo not given in full)	99.1% (inactive)
N#C/C(=C\c1cccc2cnccc12)N1N=NC2C=CC=CC21 (stereo not given)	51.8% (inactive)
